HT1080 IDH1KD tx – qHTS for induction of synthetic lethality in tumor cells producing 2HG: qHTS for the HT-1080-IDH1KD cell line | HT-1080 IDH1 knockdown viability, ATP luminescence, 48 h | Potency, µM (titrated, usually from 46.1 µM), inactives show at the highest dose activity, negative = toxicity, actives largely listed as cytotoxic | 360,000 compounds, 2% hits;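 further: potency means the concentration at half of the fitted maximal effect; 0% = DMSO wells and -100% = cell-free medium wells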
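% activity derives from luminescence (CellTiter-Glo), normalised to DMSO and no-cell wells. HT-1080-IDH1KD cells, 750/well, had 48 h compound exposure at 37 °C.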
DT40 TDP1 no CPT – qHTS for Inhibitors of human tyrosyl-DNA phosphodiesterase 1 (TDP1): qHTS in cells in absence of CPT; DT40 Tdp1-/- hTDP1 cells, no CPT, ATP luminescence, 48 h; Potency, µM (titrated, usually from 46.2 µM), for the others: at the top dose activity change, negative = growth inhibition, actives largely listed as inhibitors; AID 686978, 2013; 420,000 compounds, 15% hits; further: potency means the concentration at half of the fitted maximal effect; nearly all actives have a fitted effect of over 55% in size
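Chicken DT40 Tdp1-/- cells stably complemented with human TDP1 were seeded at 400 cells/well with DMSO in place of 20 nM camptothecin. After compound pinning, cells grew at least 48 hr at 37 °C; viability read by CellTiter-Glo luminescence.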
HT1080-NT tox – qHTS for induction of synthetic lethality in tumor cells producing 2HG: qHTS for the HT-1080-NT fibrosarcoma cell line; AID 686970, 2013; Potency, µM (highest dose often 46.1 µM), without a hit: at the highest dose activity, negative = less viability, usual class: cytotoxic; 360,000 compounds, 1.6% hits; HT-1080-NT fibrosarcoma viability, CellTiter-Glo ATP luminescence, 48 h;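 further: NT is the 2HG producing partner of a matched IDH1 knockdown line; potency means the concentration at half of the fitted maximal effect; 0% = DMSO-treated cells and -100% = media-only wells without cells; nearly all actives have a fitted effect of over 55% in size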
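Compounds were tested in concentration-response format on HT-1080-NT cells for 48 hours at 37 degrees C. Cell viability came from CellTiter-Glo luminescence; curves were classified by r2, response magnitude and activity.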
TDP1 cell CPT – qHTS for Inhibitors of human tyrosyl-DNA phosphodiesterase 1 (TDP1): qHTS in cells in presence of CPT; chicken DT40 Tdp1-/-;hTDP1 cells + 20 nM CPT, ATP luminescence, 48 h; Potency, µM (titrated, usually from 46.2 µM), inactives show top-dose activity change, negative = growth inhibition, usual class: inhibitors; 420,000 compounds, 12% hits; further: potency means the concentration at half of the fitted maximal effect; nearly all actives have a fitted effect of over 55% in size
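Chicken DT40 Tdp1-/- cells complemented with human TDP1, 400 cells/well, exposed to compounds plus 20 nM camptothecin for at least 48 h at 37 C; viability read as ATP content by CellTiter-Glo luminescence.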
IL-1B inflam inh – qHTS for Inhibitors of Inflammasome Signaling: IL-1-beta AlphaLISA Primary Screen | activity change, % at 57.5 µM | AID 743279, 2014 | THP-1 LPS/ATP IL-1B secretion, AlphaLISA, 16 h; active compounds read low | 360,000 compounds, 4.7% hits; in the data active means activity change below about -50%; inconclusive means mostly about -30% to -49%
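Secreted IL-1B measured by AlphaLISA bead assay after 16 h compound exposure of THP-1 cells; compounds (final up to 57.5 uM) added 1 h before LPS (250 ng/mL) and ATP (1.25 mM) stimulation; lower signal means less secretion.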
Numbers without * were called inactive; ? = inconclusive; . = no result shown. Rows were chosen to be rich in hits. Some 19% of all compounds tested hit in one or more screens of this group. Unless noted, the call rests on the fitted dose curve; in most records, active means well fitted curve in the direction sought with a large enough effect; inconclusive means small, poorly fitted or top-dose-only effect, or another doubt; inactive means no such curve, though single readings can be large; an effect the other way counts as inactive or inconclusive. Unless noted, on the % scale 0 is the no-effect control and ±100 the full control effect.

SMILES	HT1080 IDH1KD tx	DT40 TDP1 no CPT	HT1080-NT tox	TDP1 cell CPT	IL-1B inflam inh
CCOC(=O)CN1C(=O)C(CC)Oc2ccccc21 (centres undefined)	-3%	-18%	10%	-2%	0
COc1cc(OC)c(NC(=O)Nc2cccc(OCc3cc(=O)n4ccccc4n3)c2)cc1Cl	.	13µM*	.	18µM*	.
O=C(Cc1ccc(Cl)cc1)N1CCN(c2ccc(F)cc2)CC1	-8%	?	2%	?	-16
O=C(CN1C(=O)NC2(CCCCCC2)C1=O)N1CCC(Cc2ccccc2)CC1	-11%	16µM*	-12%	?	17
COc1ccc(C(CNC(=O)C(C)(C)Oc2ccc(Cl)cc2)N2CCOCC2)cc1 (centres undefined)	2%	-29%	9%	?	-21
Cc1noc(C)c1COc1ccccc1C(=O)N(C)CC(=O)Nc1ccc(F)c(F)c1F	2%	7%	7%	13%	7
COC(=O)[C@]12CCCCC=C1N(Cc1ccc3c(c1)OCO3)C(=O)[C@H](CC(=O)NCC13CC4CC(CC(C4)C1)C3)C2	?	18µM*	?	?	-4
Cn1c(SCC(=O)N2CCc3ccccc32)nnc1-c1ccc(S(=O)(=O)N2CCCC2)cc1	-2%	?	-2%	-12%	2
CCn1c(=O)c2cc(C(=O)NCCCN3CCN(C)CC3)sc2c2ccccc21	.	?	.	16µM*	.
CCOC(=O)CC(=O)CSc1nc2c(cc1C#N)CCC2	-27%	21µM*	?	8.2µM*	1
CCC(C)NC(=O)c1cc2c(=O)n(CC)c3ccccc3c2s1 (centres undefined)	-4%	?	-2%	?	?
COc1ccc(-c2nc3ccccc3o2)cc1NC(=O)Cc1ccc(Cl)cc1	.	-14%	.	-25%	.
CC(=O)N1c2ccc(S(=O)(=O)N3CCC(C(=O)NC(C)c4ccccc4)CC3)cc2CC1C (centres undefined)	1%	-16%	3%	1%	7
CCN(C(=O)CSc1cc(-c2ccccc2)c2ccc(OC)cc2n1)C1CCS(=O)(=O)C1 (centres undefined)	-28%	?	-27%	?	-61*
O=C(Nc1cccc(C(F)(F)F)c1)OCCN1CCN(Cc2ccccc2)CCC1=O	0%	?	-2%	21µM*	-17
CC(C)(C)OC(=O)C[C@H]1C/C=C\C[C@H](CC(=O)NCCO)C(=O)N[C@@H](c2ccccc2)COC1=O	13%	-15%	8%	-15%	20
CCOC(=O)c1cc2c(=O)n3ccccc3nc2n(Cc2ccco2)c1=NC(=O)c1ccccc1OCC	0%	18µM*	0%	?	-3
Clc1ccc2ccc3cccnc3c2n1	3%	?	-1%	?	-6
COCC(=O)O[C@]1(CCN(C)CCCc2nc3ccccc3[nH]2)CCc2cc(F)ccc2[C@@H]1C(C)C	?	16µM*	?	21µM*	-25
Cc1cc(/C=C2\SC(=S)N(C)C2=O)c(C)n1-c1ccccc1O	?	8.2µM*	?	21µM*	-84*
CCN(CC)C(=O)c1cccc(-c2csc(C(C)(O)c3ccncc3)n2)c1 (centres undefined)	?	21µM*	?	18µM*	-1
O=C1NN(c2ccc(F)cc2)C(=O)/C1=C/c1cccs1	-9%	-7%	-2%	17%	-51*
CCOc1ccc(CCNC(=O)COC(=O)c2nc(Cl)ccc2Cl)cc1OCC	-1%	-17%	-2%	-11%	-11
COc1ccc2cc(C(N)=O)c(=Nc3ccc(C)cc3)oc2c1	25%	8.2µM*	14%	-17%	-2
COc1ccc(S(=O)(=O)N2CCCCC2)cc1NC(=O)c1cncc(Br)c1	3%	7%	16%	-22%	4
SMILES	HT1080 IDH1KD tx	DT40 TDP1 no CPT	HT1080-NT tox	TDP1 cell CPT	IL-1B inflam inh
O=C(Nc1ccc(NC(=S)NC(=O)C(c2ccccc2)c2ccccc2)cc1)c1ccccc1	?	15µM*	-26%	?	?
O=C(Nc1ccc2c(c1)OCCO2)C(c1ccncc1)n1c(=O)c(-c2cc3ccccc3[nH]2)nc2ccccc21 (centres undefined)	?	?	?	?	-19
CCN1CCN(CNC(=O)c2cnccn2)CC1	1%	0%	-4%	18µM*	6
CC(C)(C)NC(=O)COC(=O)c1ccccc1Nc1ccc(SC(F)F)cc1	-13%	16µM*	-21%	?	13
CCOc1ccc(-c2c(C)nn3c(C)c(C(=O)Nc4ccccc4C(=O)OC)cnc23)cc1OCC	.	-17%	.	?	.
Cn1nc(C(=O)N2CCC(C(N)=O)CC2)c2c1-c1ccccc1SC2	0%	?	6%	?	7
COc1ccc2oc(C(=O)N3CCN(C/C=C/c4ccccc4)CC3)c(C)c2c1	-12%	-30%	-1%	-16%	8
CCCCOc1ccccc1NC(=O)CC1Sc2ccccc2NC1=O (centres undefined)	.	?	.	21µM*	.
COc1ccc(Cn2cc(CN3CC(N4CC=CC4)CS3(=O)=O)nn2)cc1 (centres undefined)	4%	-12%	14%	-4%	-10
COc1ccnc(N2CCN(c3ccc(Cl)cc3)CC2)c1C#N	9%	?	9%	-20%	-12
COc1ccc(/C=N/NC(=O)CCC(=O)Nc2ccc(Br)cc2)c(OC)c1	?	?	?	?	-75*
O=C(NCc1ccco1)/C(=C/c1ccc(C(F)(F)F)cc1)c1nc2ccccc2[nH]1	-13%	?	-16%	?	-73*
Cc1nn(Cc2ccc(Cl)cc2)c(C)c1NC(=O)c1cc(-c2ccco2)on1	?	23µM*	-30%	13µM*	40
O=C(NC(=S)NCCN1CCOCC1)c1ccccc1	0%	8%	-6%	?	0
CCOC(=O)C1(C)CCN1C(=O)c1ccc(C(C)(C)C)cc1 (centres undefined)	10%	21µM*	0%	16µM*	3
Cc1cc(C)c2c(C)c(C(=O)NCc3ccncc3)oc2c1	-2%	-18%	0%	-30%	-1
CCN(c1ccccc1)S(=O)(=O)c1nnc(NC(=O)COc2cccc(C)c2)s1	.	1%	.	5%	.
CS(=O)(=O)c1ccccc1-c1nnc(NC(=O)c2cccc(N3C(=O)CCC3=O)c2)o1	16%	-25%	-4%	-8%	2

Screens (PubChem BioAssay)
